Each sequence was assayed on THRa:RXRa (NR concentration 90 nM, RXRa partner concentration 90 nM) (assay: PBM binding z-score (relative to random genomic background probes); higher = stronger binding; sequences stand for … in GC…GCGATTGACAGCGTAGAATGAAGG).
Outline: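 Ligand-free nuclear receptor dimers were applied to custom Agilent 4×180K protein-binding microarrays whose double-stranded probes carried direct-repeat seeds, single-nucleotide variants, half-site ablations and random human genomic background sequences in 34-nt variable regions. Incubation lasted 1 h. Binding z-scores were computed against the random background probes from regression-normalized fluorescence.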

Row | Sequence | PBM binding z-score
1 | CGAACTAGGTCAAGGACAGTTAATCTCCGCACGC | 3.09
2 | ACTATGAGTTGACTTAGGGCAACCGATACGACGC | 2.22
3 | CGGCCTAGGTCAGGGCCAGTATAGGAGGAACGTT | 1.8
4 | CGAACTAGGGCATGAGTTGATAGCAAATGCCGAT | 0.0506
5 | GATACAGGGTCAAGGCCAGAGAACGCGTATTGAT | 3.3
6 | TCTATTAGTTGATTTGGGCAACCGAAACAGCGGA | -0.0733
7 | GAATATAGGTAATACAAGGTGAAAGTCCGATTGT | 4.2
8 | CCTACTAGGCCAAAAAGGTCATTGATGCCGATAA | 3.35
9 | CAAACTAGGTCAACGTCAAAGTCGGTTTGTGCCA | 3
10 | CGTCCAAGGACATAGGAGGTCAGTGAAGACAGAT | 3.54
11 | CCTCCTAGGTCATGGTCAGCTAATCTACAGTATG | 3.09
12 | TCGATTAGGTTACCAATGGGGCATTCAGCTTTCT | 0.894
13 | CCTTACGGTTCACGAGGTTATAGCACGACGAGCG | 2.8
14 | CGAATTAGGTCATCCAGGACAGTGAATACATTGA | 4.01
15 | CCTATTAGTTGACCATAAGGGCAACCGGAGCTCG | 1.87
16 | CGAACGAGGGCATGATTTGATAGCAAATGCCGAT | 0.985
17 | CGAACTAGGTCAGACCAGGACAGTGAAGGATGAT | 4.75
18 | CAGCCTAAGTCAGGGCCAGTATAGGAGGAACGTT | -0.328
19 | GCTAGTTGGTCAGTATAAGGTCACACACCGGTCG | 4.29
20 | CAGCCTAGGTCAGCGCCAGTATAGGAGGAACGTT | 2.05
21 | ATCTCTAGGTAACTAAGTTCAGTGAATGCCGAAC | 1.67
22 | ATCTCTAGGTAAAGATAGTACAGTGAATGCAAAT | 0.452

Reference: the supplement of paper PMC6555819
